# Hits are enriched below; roughly 4.7% of the tested compounds scored in any of these assays.
# D1 antag = antagonists of human D1 dopamine receptor; P21728; HEK293 TREx D1 cells, calcium flux, dopamine EC80; active compounds read low; activity change, negative = inhibition, % at 10 µM; 360,000 tested, 3.2% active; AID 504652; in the data active = activity change below about -30%; note: % is set by controls: 0 for no effect and ±100 for the full control effect
#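 Tetracycline-induced HEK293 T-REx cells with force-coupled D1 receptor were loaded with a no-wash calcium dye. Compound was added after a 10 s baseline and read kinetically for 180 s; EC80 dopamine was then added and calcium flux followed another 180 s.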
# TRHR PAM = TRH receptor (human) allosteric enhancement; P34981; TRHR cells, fluo-8 calcium fluorescence, EC20 TRH enhancement; enhancement, % at 2 µM; 360,000 tested, 0.66% active; in the data active = enhancement above about 30%; note: 0% is about no effect
# Target sequence (P34981 whole entry, looked up): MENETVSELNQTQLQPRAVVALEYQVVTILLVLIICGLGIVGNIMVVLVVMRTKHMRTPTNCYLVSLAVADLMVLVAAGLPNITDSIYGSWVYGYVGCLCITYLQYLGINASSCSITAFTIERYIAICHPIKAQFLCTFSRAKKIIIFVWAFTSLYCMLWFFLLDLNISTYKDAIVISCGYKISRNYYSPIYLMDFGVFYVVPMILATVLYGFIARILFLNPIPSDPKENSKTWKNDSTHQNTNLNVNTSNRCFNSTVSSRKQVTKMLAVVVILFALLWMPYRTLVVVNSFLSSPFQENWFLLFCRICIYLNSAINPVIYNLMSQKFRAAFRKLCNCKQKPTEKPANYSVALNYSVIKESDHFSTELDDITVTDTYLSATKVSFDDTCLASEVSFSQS
#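 Enhancer read-out: after compound pinning and an initial kinetic agonist-mode read, an EC20 of TRH (10 nM final) was injected and fluo-8 calcium signal (Ex 480/Em 530) followed at 1 s/cycle for 100 cycles in TRHR-expressing cells.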
# D1 ag = activates the human D1 dopamine receptor; P21728; HEK293 T-REx D1 cells, calcium flux, agonist mode; activation, % at 2 µM; 360,000 tested, 1% active; AID 504660; note: 0% is about no effect
#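 Tetracycline-induced HEK293 TREx D1 cells, force-coupled to calcium signalling, were dye-loaded with a no-wash calcium kit. Compound was pin-added after a 10 s baseline. Fluorescence was read kinetically at 1 cycle/s for 180 s, with calcium rises flagged as agonism.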
# TRHR ag = agonists of human TRH receptor | P34981 | TRHR cells, calcium flux fluo-8, FDSS agonist mode | activation, % at 2 µM | 360,000 tested, 0.18% active; note: 0% is about no effect
#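 Read-out: compound-evoked intracellular calcium rise in TRHR cells, fluo-8 dye, kinetic FDSS fluorescence at 1 s/cycle following a 10-cycle baseline. Cells cultured overnight before dye loading (30 min–1.5 h, RT).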
# D1 potentiator = human D1 dopamine receptor positive modulation. potentiation, % at 10 µM. 360,000 tested, 0.036% active. AID 504651. HEK293 TREx D1 cells, calcium flux, dopamine EC20 potentiation; in the data active = potentiation above about 30%; note: 0% is about no effect
# Numbers without * were called inactive; . = no result given; ! = repeats disagree. Cut-off read from the data, not from the text of the source, unless noted: active = activation above about 30%; inactive = the rest.
SMILES,D1 antag,TRHR PAM,D1 ag,TRHR ag,D1 potentiator
COc1ccc(Cl)cc1NC(=O)c1[nH]nc(OC)c1[N+](=O)[O-],6.6,6.3,2.6,-0.4,0.2
COc1ccc(CCNC(=O)CCCn2c(=O)c3ccccc3n(Cc3ccccc3C#N)c2=O)cc1OC,9.5,-1.9,0.7,-0.6,0.1
Clc1cccc(-n2ncc3c(NCCCN4CCOCC4)ncnc32)c1,-77.2*,0.6,1.4,-0.2,3.0
Cc1ccc(C(=O)NCCC(=O)N2CCC3(CC2)NCCc2[nH]cnc23)cc1C,-4.1,17.1,2.1,0.2,-7.9
CCc1ccc(/C=C2\Oc3c(ccc(O)c3CN3CCN(CCO)CC3)C2=O)cc1,0.5,5.4,64.4*,16.2,3.0
Cc1ccccc1CS(=O)(=O)c1nnc([C@H](Cc2ccccc2)NC(=O)OC(C)(C)C)o1,-37.6*,2.8,20.0,-0.7,-10.8
COc1ccc(-c2cc(C(F)(F)F)c(C#N)c(SCC(=O)Nc3cccc(C)c3)n2)cc1,11.5,4.6,10.2,2.8,5.2
COC(=O)CSc1ncnc2scc(-c3ccccc3)c12,-2.8,-3.1,9.1,2.8,-8.3
CCC(C)c1ccc(S(=O)(=O)Nc2cccnc2)cc1 (stereo unspecified),-51.3*,10.2,18.1,0.2,-3.5
Cc1nn(C)cc1CNC(=O)C1C2CCC(C2)C1C(=O)O (stereo unspecified),-31.8*,-1.8,5.7,0.7,-3.4
Cc1cc(OCCN2CCOCC2)ccc1Cl,-93.9*,-28.0,5.4,0.1,-2.5
Cc1ccc(/C=C2/Sc3ccc(C(=O)N4CCN(c5ccccn5)CC4)cc3NC2=O)cc1,-46.0*,2.1,4.1,0.2,-4.4
Cc1ccc(S(=O)(=O)c2c(Nc3ccccc3)sc(C(=O)c3ccc4c(c3)OCO4)c2N)cc1,2.4,3.0,64.4*,3.2,-1.0
COc1ccc(-c2nc(C#N)c(NCc3ccccc3Cl)o2)cc1,-6.1,8.9,1.8,1.5,-5.3
O=C(NCCc1ccccn1)C1CCN(S(=O)(=O)c2ccc(Cl)cc2)CC1,-15.7,10.2,3.2,0.5,-1.1
O=C(NCCCCc1ccccc1)c1ccccc1F,-11.8,-0.8,2.3,-1.2,-2.2
COc1ccccc1OCc1nnc(SCC(=O)Nc2ccc(N3CCOCC3)cc2)n1C,4.7,-6.2,0.0,1.5,.
CCC(C(=O)Nc1ccc(C(=O)N2CCCC2)cc1)c1ccccc1 (stereo unspecified),3.6,2.8,37.3*,4.5,-5.7
CCOC(=O)C1=NN(C(=O)c2ccc(C)cc2)C(O)(c2ccc(Cl)cc2)C1 (stereo unspecified),-28.4,-2.4,158.0*,49.0*,3.2
Cc1ccc(NC(=O)C2CCCN(c3ncnc4onc(C)c34)C2)c(Cl)c1 (stereo unspecified),-53.9*,-7.5,14.5,0.1,-7.5
Cc1ccc(C(=O)N2CCN(c3ccccn3)CC2)cc1Cl,-8.8,24.5,0.0,-1.1,-0.6
CN(CCCNC(=O)CCC(=O)N1CCOc2ccc(Cl)cc21)Cc1ccccc1,-30.9*,-3.1,6.3,-0.2,-14.1
COc1ccc(Cl)cc1NC(=O)N1CCN(C2CCCCC2)CC1,-0.1,36.2*,2.6,1.0,4.0
CCN(CC)C(=O)c1ccc(-c2nnc(Nc3ccc(C(=O)N(C)C)cc3)c3ccccc23)cc1,-92.0*,-1.9,-0.2,-0.7,-11.7
COc1cccc(NC(=O)c2nnn(Cc3ccc(Br)cc3F)c2N)c1,3.6,-5.0,38.7*,5.9,4.1
SMILES,D1 antag,TRHR PAM,D1 ag,TRHR ag,D1 potentiator
C[C@@H](C(=O)Nc1nc2ccc(F)cc2s1)N1C(=O)C2CC=CCC2C1=O (stereo partly specified),-45.0*,0.6,0.5,-1.0,0.5
COc1ccccc1NC(=O)c1cc2ccc3cccnc3c2[nH]1,-2.7,23.4,2.6,-0.2,-0.8
CCOc1ccccc1NC(=O)c1cc2ccc3cccnc3c2[nH]1,-1.2,32.1*,4.0,-1.1,-1.4
O=C(Nc1nnc(SCc2ccccn2)s1)C1CC(=O)N(c2ccccc2)C1 (stereo unspecified),-77.8*,7.0,2.3,-0.5,-9.5
C/C(=N\NC(=O)c1ccc(CSc2nncn2C)cc1)c1ccc(Cl)cc1,-31.5*,4.8,2.6,-0.5,-2.0
CC(=O)c1c(O)cc(O)cc1CC(=O)O,-57.6*,4.6,1.5,0.1,-3.5
Cc1cc(Cl)ccc1OCc1cc(=O)n2c3c(sc2n1)CCCC3,-30.8*,-5.3,2.6,-0.3,1.1
Cc1c(C(=O)N2CCc3ccccc3C2)sc2nc(-c3ccccc3)cn12,5.2,-1.0,10.7,1.6,-6.2
COc1ccccc1-c1cc2nc(C)c(CCC(=O)Nc3ccc(Br)c(C)c3)c(C)n2n1,6.5,-5.1,2.3,0.1,-3.0
CCn1nc(NS(=O)(=O)c2ccc(NC(C)=O)cc2)c2cc3cc(C)ccc3nc21,-8.0,2.0,0.0,0.5,-2.8
COc1ccc(Cl)cc1C(=O)NCc1nnnn1-c1ccccc1,-1.7,-1.0,2.1,-0.2,-0.5
COC(=O)c1c(-c2ccc(OC)c(OC)c2)csc1N,-33.6*,-5.4,0.7,-1.1,-6.6
COc1cc(NC(=O)CCc2c(C)nc3c(c(C)nn3-c3ccccc3)c2C)cc(OC)c1OC,-11.5,8.9,1.2,0.2,-5.8
CN(C)CCN(C(=O)c1ccc2ccccc2c1)c1nc2ccc(F)cc2s1,-12.1,-0.9,3.4,0.3,-3.6
O=C(/C=C/c1ccccc1)C1=C(O)C(=O)N(CCO)C1c1ccc2c(c1)OCO2 (stereo unspecified),-5.7,36.2*,2.0,-1.0,-5.5
COc1ccc(S(=O)(=O)c2c(Nc3ccc(F)cc3)sc(C(=O)c3ccc4c(c3)OCO4)c2N)cc1,22.7,12.1,43.1*,2.3,-2.2
CN(C)CCNS(=O)(=O)c1ccc2c3c(cccc13)C(=O)N2,-1.7,40.2*,4.1,1.0,0.9
COC(=O)c1cn(C(=O)c2ccc(OC)c(OC)c2)c2ccccc12,-46.9*,2.5,3.1,0.2,0.5
COc1ccc(C(=O)CSc2nnc(CNC(=O)c3ccccc3)o2)cc1,-5.0,2.4,20.9,-0.4,-5.2
CC(C)C[C@@H](NC(=O)C1CCC(CNC(=O)[C@H](Cc2ccccc2)NC(=O)OC(C)(C)C)CC1)C(=O)O (stereo partly specified),-25.5,-2.3,1.0,1.0,-3.5
CN1CCc2cc(O)c(O)cc2C(c2ccccc2)C1 (stereo unspecified),-87.6*,-5.6,0.3,0.6,-7.2
Cc1ccc(Cn2ncc3c(NCCN(C)C)ncnc32)cc1,7.8,-0.3,3.5,0.3,2.7
C=Cc1ccc(Cn2c(C(=O)O)c(CNCc3ccc(F)cc3)c3ccc(C)cc32)cc1,11.7,-0.9,1.9,0.0,6.5
Cc1cccc(NC(=O)CN(C)S(=O)(=O)c2ccc3c(c2)c(=O)n(C)c(=O)n3C)c1,10.7,-8.0,-1.2,-0.5,-1.9

# Bioassay records: PubChem BioAssay, National Center for Advancing Translational Sciences (NCATS)
